Experimental data as given in PubChem BioAssay (NCATS).
Values without a mark were called inactive. Records with an inconclusive call do not appear. Activity calls are given as the source filed them. Unless noted, calls come from the whole dose curve; as a rule, active = well fitted curve in either direction with a large enough effect (not every such curve was filed as active); inconclusive = small, poorly fitted or top-dose-only effect, or another doubt; inactive = flat fitted curve, though single readings scatter.

How the values were obtained:
[1] = target: Lysosomal acid glucosylceramidase (Homo sapiens) (UniProt P04062); assay: Glucocerebrosidase-p2 (AID 348; in the data active = potency below about 10 µM; note: potency is the fitted concentration of half-maximal effect); conditions: purified GBA, blue fluorogenic substrate, 40 min
Method in brief: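 Compounds titrated from 0.6 nM upwards against 0.2 nM enzyme in pH 5.9 citric acid/KH2PO4, taurocholate, tween-20; blue fluorogenic substrate 80 uM, 40 min room temperature, stopped and read Ex 365/Em 440 for AC50.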

[2] = AP1 Signaling Pathway (AID 357); conditions: ME-180 AP-1-bla reporter, EGF-induced, beta-lactamase ratio, 5 h; at 7.69 µM (top of the series) unless noted;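 note: ME-180 reporter cells stimulated with EGF at its EC50 level; % is set by controls: 0 for no effect and ±100 for the full control effect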
Method in brief: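 Titration-series screen for positive or negative modulators of EC50 EGF-induced signaling in ME-180 cells carrying an AP-1-driven beta-lactamase reporter. After 5 hours at 37 degrees Celsius, CCF4 460nm/530nm emission ratio gave %Activity; AC50 values derived.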

[3] = target: Cytochrome P450 1A2 (Homo sapiens) (UniProt P05177); assay: p450-cyp1a2 (AID 410; calls by dose curve; note: potency is the fitted concentration of half-maximal effect;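 for activity change, negative = inhibition: -100% = full effect of reference inhibitor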); conditions: recombinant CYP1A2, luciferin-ME demethylation, luminescence; series mostly up to 11.4 µM
Method in brief: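 Human CYP1A2 (20nM) demethylated Luciferin-ME at its Km (100uM) in 100mM KPO4. After 10 min compound preincubation, NADPH regeneration ran the reaction 60 min at room temperature. Luciferin was read by luminescence, normalized to 57 uM furafylline.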

[4] = Stat Signaling Pathway (AID 446); conditions: ME-180 (cervical carcinoma) SIE beta-lactamase reporter, IL-6 stimulated, 5 h; at 7.69 µM (top of the series) unless noted;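 note: ME-180 cervical cancer cells given 40 pM IL-6 alongside compound; SIE-controlled beta-lactamase reporter measured as 460/530 nm FRET emission ratio; % is set by controls: 0 for no effect and ±100 for the full control effect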
Method in brief: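 IL-6/STAT signaling read in ME-180 cells via an SIE beta-lactamase reporter. Stimulus was 40 pM IL-6 (its AC50) for 5 hrs, so both activation and inhibition register.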

[5] = target: Glucocorticoid receptor (Homo sapiens) (UniProt P04150); assay: GR-GFP Redistribution (AID 450;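 active = compounds whose dose series gives a full or clear partial fitted curve of increased nuclear translocation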; note: potency is the fitted concentration of half-maximal effect); conditions: U2OS GR-GFP nuclear translocation, laser cytometry, 2 h
[6] = target: Glucocorticoid receptor (Homo sapiens) (UniProt P04150); assay: GR-EFC Redistribution (AID 451; calls by dose curve; note: potency is the fitted concentration of half-maximal effect); conditions: CHO-K1 GR-EFC translocation, beta-gal luminescence, 2 h
Method in brief: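 CHO-K1 cells expressing nuclear EA and GR-ED fragments of b-gal; compounds titrated up to 46 uM final, 2 h at 37 C. GR nuclear translocation read as complemented b-gal luminescence after 1 h RT detection.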

[7] = target: 3',5'-cyclic-AMP phosphodiesterase 4B (Homo sapiens) (UniProt Q07343); assay: qHTS Assay for Inhibitors of PDE-IV (AID 607; active = well fitted activation curve with a large enough effect in the main read-out, with a control signal flat, not every such curve was filed as active; note: % of control where 0% means no effect); conditions: HEK293 ACTOne CNG channel cells, membrane potential fluorescence; series mostly up to 22.9 µM
Method in brief: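 Live HEK293 cells with a modified cyclic nucleotide-gated (CNG) channel report intracellular cAMP via membrane-potential dye fluorescence (ex 535/em 590 nm). Endogenous PDE-IV was targeted. Compounds were tested at up to 22.9 uM final; RO 20-1724 100 uM served as control.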

[8] = target: Cytochrome P450 2C9 (Homo sapiens) (UniProt P11712); assay: qHTS Assay for Inhibitors and Substrates of Cytochrome P450 2C9 (AID 883; active = well fitted curve in the direction sought with a large enough effect; an effect the other way counts as inactive or inconclusive; note: nearly all actives have a fitted effect of over 60% in size; note: potency is the fitted concentration of half-maximal effect); conditions: recombinant CYP2C9, luciferin-H luminescence, 60 min; series mostly up to 11.4 µM
Method in brief: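 10nM CYP2C9 + 100uM Luciferin-H (=KM), 25mM KPO4; cpd 10 min 37C; NADPH regen, 60 min 37C; stop/detect with P450 Glo-Buffer 20 min; luminescence. Norm. to 57uM sulphaphenazole as full inhibition.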

[9] = target: Cytochrome P450 2D6 (Homo sapiens) (UniProt P10635); assay: qHTS Assay for Inhibitors and Substrates of Cytochrome P450 2D6 (AID 891; active = well fitted curve in the direction sought with a large enough effect; an effect the other way counts as inactive or inconclusive; note: nearly all actives have a fitted effect of over 60% in size; note: potency is the fitted concentration of half-maximal effect); conditions: recombinant CYP2D6, luciferin-ME EGE luminescence; series mostly up to 11.4 µM
Method in brief: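 Human CYP2D6 (5 nM) with 30 uM Luciferin-ME EGE (at Km) in 100 mM KPO4, compound preincubated 10 min, then NADPH regeneration system for 60 min at room temperature. Luciferin read by luminescence; normalized to 1.43 uM quinidine.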

[10] = target: Cytochrome P450 2C19 (Homo sapiens) (UniProt P33261); assay: qHTS Assay for Inhibitors and Substrates of Cytochrome P450 2C19 (AID 899; active = well fitted curve in the direction sought with a large enough effect; an effect the other way counts as inactive or inconclusive; note: nearly all actives have a fitted effect of over 60% in size; note: potency is the fitted concentration of half-maximal effect); conditions: recombinant CYP2C19, luciferin-H EGE luminescence; series mostly up to 11.4 µM
Method in brief: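 Luminescent read-out of luciferin formed from Luciferin-H EGE (10uM, equal to KM). Enzyme 5nM in 50mM KPO4; compound added, 10 min at 37C, then NADPH regenerating system for 60 min at 37C. Full inhibition defined by 57uM ketoconazole.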

[11] = target: Mitogen-activated protein kinase 10 (Mus musculus) (UniProt Q61831); assay: JNK3 AlphaScreen Assay (AID 530); conditions: JNK3 lysate, c-Jun phosphorylation; series mostly up to 11.4 µM;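 note: kinase came from lysate of stimulated human HepG2 cells; signal reports phosphorylation of biotinylated GST-cJun 1-79 at Ser73 with 10 µM ATP; % is set by controls: 0 for no effect and ±100 for the full control effect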
Method in brief: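 qHTS format: compounds tested as titrations against IL-1beta/TNF-alpha-activated HepG2 lysate JNK3 with biotin-GST-cJun substrate and 10 uM ATP at room temperature. Loss of anti-phospho-cJun AlphaScreen signal indicates inhibition.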

[12] = NFAT Signaling Pathway (AID 444); conditions: Jurkat NFAT-bla M1, carbachol, beta-lactamase ratio, 5 h; at 7.69 µM (top of the series) unless noted;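 note: carbachol stimulus at about its EC50 of 1 µM final; % is set by controls: 0 for no effect and ±100 for the full control effect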
Method in brief: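 Jurkat cells with NFAT-driven β-lactamase reporter and co-expressed M1 receptor, stimulated with carbachol (final 1 uM, ~EC50), compound titration, 5 h at 37 °C. CCF4 loaded 1 h at RT; 460/530 nm ratio gave %activity and AC50.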

[13] = target: Cytochrome P450 3A4 (Homo sapiens) (UniProt P08684); assay: qHTS Assay for Inhibitors and Substrates of Cytochrome P450 3A4 (AID 884; active = well fitted curve in the direction sought with a large enough effect; an effect the other way counts as inactive or inconclusive; note: potency is the fitted concentration of half-maximal effect; nearly all actives have a fitted effect of over 50% in size); conditions: recombinant CYP3A4, Luciferin-PPXE luminescence; series mostly up to 57.1 µM
Method in brief: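 20 nM human CYP3A4 with 25 uM Luciferin-PPXE (at KM) in 200 mM KPO4, preincubated 10 min with compound; NADPH regeneration started a 60 min RT reaction. Luciferin detected by luminescence, normalized to 57 uM ketoconazole as full inhibition.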

[14] = target: Cytochrome P450 3A4 (Homo sapiens) (UniProt P08684); assay: qHTS Assay for Activators of Cytochrome P450 3A4 (AID 885; active = well fitted curve in the direction sought with a large enough effect; an effect the other way counts as inactive or inconclusive; note: nearly all actives have a fitted effect of over 65% in size); conditions: recombinant CYP3A4, Luciferin-PPXE luminescence, 60 min; series mostly up to 11.4 µM
Method in brief: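 Quantitative HTS format: compounds preincubated with 20nM human CYP3A4 and Luciferin-PPXE substrate at KM, reaction started by NADPH regeneration, stopped after 60 min, luciferase luminescence read 20 min later.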

3',5'-cyclic-AMP phosphodiesterase 4B (Homo sapiens), sequence (Q07343 whole entry, looked up): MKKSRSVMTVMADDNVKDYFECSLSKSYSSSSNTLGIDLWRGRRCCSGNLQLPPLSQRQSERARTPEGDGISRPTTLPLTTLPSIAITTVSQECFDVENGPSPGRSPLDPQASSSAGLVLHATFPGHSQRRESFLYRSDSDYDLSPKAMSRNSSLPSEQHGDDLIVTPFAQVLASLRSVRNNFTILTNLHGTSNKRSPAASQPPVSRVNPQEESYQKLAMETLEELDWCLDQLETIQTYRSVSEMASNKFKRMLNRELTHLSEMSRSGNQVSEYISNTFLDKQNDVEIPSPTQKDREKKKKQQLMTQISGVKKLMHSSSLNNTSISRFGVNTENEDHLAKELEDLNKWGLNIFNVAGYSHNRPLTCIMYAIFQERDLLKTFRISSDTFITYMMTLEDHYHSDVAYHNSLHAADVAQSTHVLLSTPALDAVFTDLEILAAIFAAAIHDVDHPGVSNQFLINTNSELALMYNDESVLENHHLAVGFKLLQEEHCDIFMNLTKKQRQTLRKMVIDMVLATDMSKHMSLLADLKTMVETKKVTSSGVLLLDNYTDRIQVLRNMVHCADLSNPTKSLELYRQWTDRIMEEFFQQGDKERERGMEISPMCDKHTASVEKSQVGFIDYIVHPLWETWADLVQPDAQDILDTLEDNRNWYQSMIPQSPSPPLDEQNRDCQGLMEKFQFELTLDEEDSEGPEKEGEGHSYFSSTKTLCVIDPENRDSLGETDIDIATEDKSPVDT
Glucocorticoid receptor (Homo sapiens), sequence (P04150 whole entry, looked up, the tested form may be a part): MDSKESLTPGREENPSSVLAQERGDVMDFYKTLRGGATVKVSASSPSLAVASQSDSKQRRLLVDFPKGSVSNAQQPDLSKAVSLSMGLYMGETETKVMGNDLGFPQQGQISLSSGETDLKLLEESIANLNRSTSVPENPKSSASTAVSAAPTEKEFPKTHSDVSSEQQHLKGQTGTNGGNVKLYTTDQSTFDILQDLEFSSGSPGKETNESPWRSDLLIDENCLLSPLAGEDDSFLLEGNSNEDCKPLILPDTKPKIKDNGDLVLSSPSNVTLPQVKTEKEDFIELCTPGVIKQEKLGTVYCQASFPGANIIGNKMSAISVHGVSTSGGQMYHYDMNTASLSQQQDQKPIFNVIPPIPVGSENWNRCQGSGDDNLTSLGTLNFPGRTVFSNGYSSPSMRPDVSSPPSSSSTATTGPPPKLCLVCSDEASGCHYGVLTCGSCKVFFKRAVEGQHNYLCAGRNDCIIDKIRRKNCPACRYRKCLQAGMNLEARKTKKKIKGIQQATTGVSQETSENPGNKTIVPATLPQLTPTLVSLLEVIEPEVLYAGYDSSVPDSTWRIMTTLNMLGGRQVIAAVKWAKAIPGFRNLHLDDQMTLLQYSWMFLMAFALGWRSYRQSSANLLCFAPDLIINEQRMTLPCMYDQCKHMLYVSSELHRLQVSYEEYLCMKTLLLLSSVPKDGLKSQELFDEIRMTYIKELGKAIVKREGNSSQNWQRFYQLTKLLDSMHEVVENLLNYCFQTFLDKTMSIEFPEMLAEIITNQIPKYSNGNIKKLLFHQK
Cytochrome P450 1A2 (Homo sapiens), sequence (P05177 whole entry, looked up): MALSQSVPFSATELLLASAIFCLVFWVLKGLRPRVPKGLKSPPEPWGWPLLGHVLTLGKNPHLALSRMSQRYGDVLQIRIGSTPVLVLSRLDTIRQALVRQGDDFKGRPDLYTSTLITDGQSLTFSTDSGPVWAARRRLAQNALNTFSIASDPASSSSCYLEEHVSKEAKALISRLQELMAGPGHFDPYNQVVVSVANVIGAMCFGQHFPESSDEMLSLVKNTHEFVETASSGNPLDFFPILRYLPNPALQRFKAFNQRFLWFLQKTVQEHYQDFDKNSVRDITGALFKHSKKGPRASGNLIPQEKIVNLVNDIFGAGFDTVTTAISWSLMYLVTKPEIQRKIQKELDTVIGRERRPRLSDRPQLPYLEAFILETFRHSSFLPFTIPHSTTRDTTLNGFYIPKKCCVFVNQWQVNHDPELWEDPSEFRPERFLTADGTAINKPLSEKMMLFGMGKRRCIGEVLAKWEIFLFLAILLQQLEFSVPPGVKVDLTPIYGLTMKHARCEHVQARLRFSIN
Cytochrome P450 2C9 (Homo sapiens), sequence (P11712 whole entry, looked up): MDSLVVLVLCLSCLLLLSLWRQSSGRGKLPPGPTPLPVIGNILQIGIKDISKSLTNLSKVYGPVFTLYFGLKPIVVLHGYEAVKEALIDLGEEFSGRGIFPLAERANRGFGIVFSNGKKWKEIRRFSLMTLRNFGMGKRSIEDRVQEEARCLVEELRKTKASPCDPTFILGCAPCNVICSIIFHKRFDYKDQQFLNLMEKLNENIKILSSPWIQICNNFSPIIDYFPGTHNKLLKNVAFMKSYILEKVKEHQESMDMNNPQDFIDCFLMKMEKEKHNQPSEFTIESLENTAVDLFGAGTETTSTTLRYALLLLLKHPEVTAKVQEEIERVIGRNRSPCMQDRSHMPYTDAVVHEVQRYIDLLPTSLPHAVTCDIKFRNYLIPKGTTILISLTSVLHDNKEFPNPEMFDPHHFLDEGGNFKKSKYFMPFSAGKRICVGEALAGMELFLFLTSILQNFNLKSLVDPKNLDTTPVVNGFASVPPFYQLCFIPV
Cytochrome P450 2C19 (Homo sapiens), sequence (P33261 whole entry, looked up): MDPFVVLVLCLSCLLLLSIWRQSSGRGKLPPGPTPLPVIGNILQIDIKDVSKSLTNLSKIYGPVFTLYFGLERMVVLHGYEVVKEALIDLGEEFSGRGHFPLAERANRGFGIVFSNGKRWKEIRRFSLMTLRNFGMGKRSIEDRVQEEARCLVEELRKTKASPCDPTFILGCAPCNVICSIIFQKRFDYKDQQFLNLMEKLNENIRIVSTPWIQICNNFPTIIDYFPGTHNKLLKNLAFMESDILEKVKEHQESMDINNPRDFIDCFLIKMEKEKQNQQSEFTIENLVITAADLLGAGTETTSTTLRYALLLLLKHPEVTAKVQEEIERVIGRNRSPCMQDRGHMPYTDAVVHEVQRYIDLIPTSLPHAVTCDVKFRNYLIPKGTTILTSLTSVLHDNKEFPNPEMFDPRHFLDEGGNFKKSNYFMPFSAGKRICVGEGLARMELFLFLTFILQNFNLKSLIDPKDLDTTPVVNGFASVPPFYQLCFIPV
Lysosomal acid glucosylceramidase (Homo sapiens), sequence (P04062 whole entry, looked up): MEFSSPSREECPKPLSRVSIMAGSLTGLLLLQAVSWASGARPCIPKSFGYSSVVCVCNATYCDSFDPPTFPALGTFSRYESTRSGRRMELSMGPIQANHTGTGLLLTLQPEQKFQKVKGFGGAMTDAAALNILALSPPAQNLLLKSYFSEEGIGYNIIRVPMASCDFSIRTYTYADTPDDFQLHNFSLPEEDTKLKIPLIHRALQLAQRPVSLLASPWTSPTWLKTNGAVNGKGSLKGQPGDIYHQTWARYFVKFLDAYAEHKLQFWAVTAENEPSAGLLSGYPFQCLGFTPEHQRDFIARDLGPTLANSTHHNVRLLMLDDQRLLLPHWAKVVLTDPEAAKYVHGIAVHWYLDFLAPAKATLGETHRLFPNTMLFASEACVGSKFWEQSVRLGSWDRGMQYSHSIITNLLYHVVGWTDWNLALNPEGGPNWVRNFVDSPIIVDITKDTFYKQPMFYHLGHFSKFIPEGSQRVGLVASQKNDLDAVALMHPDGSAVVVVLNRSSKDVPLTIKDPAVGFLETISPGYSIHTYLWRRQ
Cytochrome P450 3A4 (Homo sapiens), sequence (P08684 whole entry, looked up): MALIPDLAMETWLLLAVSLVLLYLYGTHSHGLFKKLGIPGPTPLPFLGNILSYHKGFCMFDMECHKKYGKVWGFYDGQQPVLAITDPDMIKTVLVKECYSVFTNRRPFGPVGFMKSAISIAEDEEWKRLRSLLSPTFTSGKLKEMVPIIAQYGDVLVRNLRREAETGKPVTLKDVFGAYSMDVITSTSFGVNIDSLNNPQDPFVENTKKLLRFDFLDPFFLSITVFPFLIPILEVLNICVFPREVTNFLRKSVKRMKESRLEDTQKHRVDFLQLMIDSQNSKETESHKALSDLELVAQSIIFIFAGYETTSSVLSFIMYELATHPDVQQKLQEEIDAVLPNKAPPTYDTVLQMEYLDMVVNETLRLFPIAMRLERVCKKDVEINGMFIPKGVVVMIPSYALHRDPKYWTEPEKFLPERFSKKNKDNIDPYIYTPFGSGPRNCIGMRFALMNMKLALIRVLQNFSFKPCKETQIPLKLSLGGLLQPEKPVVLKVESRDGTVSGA
Cytochrome P450 2D6 (Homo sapiens), sequence (P10635 whole entry, looked up): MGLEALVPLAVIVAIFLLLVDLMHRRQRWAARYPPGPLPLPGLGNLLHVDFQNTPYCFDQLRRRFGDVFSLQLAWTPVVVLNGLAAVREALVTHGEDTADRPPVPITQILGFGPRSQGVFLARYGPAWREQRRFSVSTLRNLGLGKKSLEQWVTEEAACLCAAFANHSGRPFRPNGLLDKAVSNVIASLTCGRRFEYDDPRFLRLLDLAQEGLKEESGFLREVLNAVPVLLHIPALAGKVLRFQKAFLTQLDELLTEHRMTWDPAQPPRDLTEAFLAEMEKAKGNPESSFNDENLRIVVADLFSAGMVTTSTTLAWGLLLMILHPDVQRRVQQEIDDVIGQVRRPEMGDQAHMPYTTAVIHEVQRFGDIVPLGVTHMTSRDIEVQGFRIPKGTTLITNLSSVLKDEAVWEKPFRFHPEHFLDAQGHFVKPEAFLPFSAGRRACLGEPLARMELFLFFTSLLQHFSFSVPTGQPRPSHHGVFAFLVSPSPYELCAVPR

SMILES | Potency [1] | activity change, negative = inhibition [2] | activity change, negative = inhibition [3] | activity, negative = inhibition [4] | Potency [5] | Potency [6] | Potency [7] | Potency [8] | Potency [9] | Potency [10] | Potency [3] | Potency [11] | activity change, negative = inhibition [12] | Potency [13] | Potency [14]
Nc1cccc2nsnc12 | > 11.4 µM | 20.1% | -15.3% [at 2.29 µM] | 2.62% | > 46 µM | > 9.22 µM | inactive | inactive | inactive | inactive | – | – | – | – | –
NS(=O)(=O)c1ccc(N=Nc2nc3[nH]cnc(=S)c3[nH]2)cc1 | > 11.4 µM | 2.31% | – | 14.2% | > 46 µM | – | inactive | – | – | – | 6.31 µM (active) | inactive | – | – | –
Clc1ccccc1NN(Cc1ccccn1)c1ccccc1Cl | > 11.4 µM | -10% | -22.4% [at 2.29 µM] | -11% | > 46 µM | > 9.22 µM | inactive | – | – | 3.98 µM (active) | – | inactive | – | – | –
Cc1ccc(S(=O)(=O)N2CCC(C(=O)O)(c3ccccc3)CC2)cc1 | > 11.4 µM | 0.56% | – | -9.97% | > 46 µM | > 9.22 µM | inactive | – | – | inactive | inactive | inactive | – | – | –
Clc1ccc(CSc2ncnc3c2ncn3[C@@H]2CCCCO2)cc1 | > 11.4 µM | -8.23% | – | -14.7% | > 46 µM | > 9.22 µM | inactive | – | – | – | – | inactive | 12.9% | – | –
Cc1c2cnccc2c(C)c2c1c1ccccc1n2CCOC(=O)c1ccccc1 | > 11.4 µM | 2.26% | – | – | > 46 µM | > 9.22 µM | inactive | 3.16 µM (active) | 3.16 µM (active) | – | 0.0794 µM (active) | inactive | – | 0.631 µM (active) | inactive
OC[C@@H]1O[C@@H](n2cnc3c(SCc4ccccc4)ncnc32)[C@@H](O)[C@H]1O | > 11.4 µM | 3.13% | -17.2% [at 2.29 µM] | – | > 46 µM | > 9.22 µM | inactive | – | – | – | – | inactive | – | – | –
CSc1cccc(NC(=O)OC2CCCCCCCCCCC2)c1 | > 11.4 µM | 8.21% | – | – | > 46 µM | > 9.22 µM | inactive | – | – | – | 5.01 µM (active) | inactive | – | – | inactive
Nc1nc(SCc2ccccn2)c2ncn(C3CCCC3)c2n1 | > 11.4 µM | -14.6% | – | 4.58% | > 46 µM | > 9.22 µM | – | – | – | – | – | inactive | 9.85% | – | –
O=C(O)[C@H](Cc1ccccc1)N1C(=O)c2ccccc2C1=O | > 11.4 µM | -3.82% | – | -2.52% | > 46 µM | > 9.22 µM | inactive | – | – | – | – | inactive | 16.6% | – | –
CC1(C)S[C@@H]2[C@H](NC(=O)C3(N)CCCCC3)C(=O)N2[C@@H]1C(=O)O | > 11.4 µM | -5.88% | – | 0.508% | > 46 µM | > 9.22 µM | – | – | – | – | – | inactive | 9.48% | – | –
O=C1CN2CCN(CC2)CC(=O)Nc2ccc(cc2)S(=O)(=O)c2ccc(cc2)NC(=O)CN2CCN(CC2)CC(=O)Nc2ccc(cc2)S(=O)(=O)c2ccc(cc2)N1 | > 11.4 µM | 5.33% | – | 12.3% | – | > 9.22 µM | inactive | – | – | – | inactive | inactive | – | – | –
CCOC(=O)c1c2c(n3ccccc13)C(=O)c1ccccc1C2=O | > 11.4 µM | 19.9% | – | – | > 46 µM | > 9.22 µM | inactive | – | – | – | 0.1 µM (active) | – | – | – | inactive
O=C=Nc1ccc(Cc2ccc(N=C=O)cc2)cc1 (tested in a mixture with another compound) | > 11.4 µM | -8.4% | – | -1.09% | – | – | inactive | – | – | – | 5.01 µM (active) | inactive | – | – | –
OC1CC2CC[C@H](C1)N2CCCN1c2ccccc2Sc2ccc(Cl)cc21 (stereo partly drawn) | > 11.4 µM | 18.1% | – | – | > 46 µM | > 9.22 µM | inactive | – | 0.0631 µM (active) | – | inactive | inactive | – | – | –
COc1ccc(C(=O)CCN(C)C)c2ccccc12 | > 11.4 µM | -15.5% | – | – | > 46 µM | > 9.22 µM | inactive | 3.98 µM (active) | – | – | 1.58 µM (active) | inactive | – | – | inactive
